# According to PubChem BioAssay:
# Records with an inconclusive call do not appear. The source made the active and inactive calls. Unless noted, cut-off not given; nearly all actives show AC50 up to about 37 µM.
# How the values were obtained:
# [1] = viability loss in pontine glioma line – cell-based, SU-DIPG-XIII, MIPE4.0, CellTiter-Glo, qHTS, dose response (AID 1347061); conditions: CellTiter-Glo ATP luminescence;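 further: cells exposed to compound for 48 hours before readout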
# [2] = viability loss in pontine glioma line – cell-based, JHH-DIPG-1, MIPE4.0, CellTiter-Glo, qHTS, dose response (AID 1347062; cut-off not given, nearly all actives have AC50 up to about 27 µM;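 on AC50: cells exposed to compound for two days before readout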); conditions: JHH-DIPG-1 viability, CellTiter-Glo ATP luminescence
# [3] = growth inhibition of DIPG cells – cell-based, MIPE4.0 library, CellTiter-Glo luminescence, qHTS (AID 1347066; cut-off not given, nearly all actives have AC50 up to about 30 µM;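 further: cells exposed to compound for 48 hours before readout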); conditions: SU-DIPG-VI viability, CellTiter-Glo ATP luminescence
# [4] = growth inhibition of DIPG cells – cell-based, MIPE5.0 library, qHTS (AID 1347068; cut-off not given, nearly all actives have IC50 up to about 30 µM); conditions: SU-DIPG-XXV viability
# [5] = viability loss in pontine glioma line – cell-based, SU-DIPG-XXV, MIPE5.0, CellTiter-Glo, qHTS, dose response (AID 1347065; cut-off not given, nearly all actives have AC50 up to about 26 µM;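 further: cells exposed to compound for 48 hours before ATP readout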); conditions: CellTiter-Glo ATP luminescence
# [6] = viability loss with induced miR-34 in A549 – imaging, A549 dox-inducible miR-34, nuclei and caspase counts, primary screen (AID 1347080;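 active means compounds whose cell count with miR-34 switched on is under 0.7 times the count with it off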); conditions: A549 miR-34 inducible, Hoechst nuclei count, 48 h
# [7] = MELAS cybrid and Rieske KO viability enhancers – cell-based, MELAS cybrids, Rieske KO mouse fibroblasts, CellTiter-Glo, primary screen (AID 1508586;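 active means mean z-score across replicates of 1.96 or higher in either the MELAS or the Rieske mutant cell line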;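 further: z relative to plate mean and SD of compound and empty wells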); conditions: low glucose
# [8] = viability loss in pontine glioma line – cell-based, SU-DIPG-XIII, MIPE5.0, CellTiter-Glo, qHTS, dose response (AID 1347064; cut-off not given, nearly all actives have AC50 up to about 23 µM); conditions: CellTiter-Glo ATP luminescence
# [9] = JHH-DIPG-1 glioma cell viability, MIPE5.0 library, CellTiter-Glo luminescence, qHTS (AID 1347067; cut-off not given, nearly all actives have AC50 up to about 26 µM;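 further: cells exposed to compound for 48 hours before readout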); conditions: JHH-DIPG-1 glioma viability, CellTiter-Glo ATP luminescence
# [10] = compounds altering HSF1 focus formation in cells – imaging, Selleck Cancer Library (AID 1347162; in the data active means plate-normalised HSF1 focus index below about 0.46); conditions: human cells, HSF1 nuclear foci imaging, at 10 µM; SSMD: measured here: HSF1 foci SSMD mean; cell count: measured here: cell number; plate-normalised HSF1 focus index: stronger effect = lower value
# [11] = growth inhibition, single agent or in combination, cell-based, chromothripsis tumors, cisplatin or BGB combos (AID 1671449; in the data active means inhibition above about 80%;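 further: cells exposed for 96 hours; 0% = vehicle DMSO and 100% = killing by high DMSO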); conditions: LFS_MB_P medulloblastoma cells
# [12] = growth inhibition, single agent and combos, cell-based, chromothripsis tumors, cisplatin or BGB combos (AID 1671450; in the data active means inhibition above about 80%;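 further: cells exposed to compound for four days; 0% = vehicle DMSO and 100% = cell killing by high DMSO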); conditions: HDN33 neuroblastoma cells, stronger effect = higher value
# [13] = growth inhibition, single agents and combos, ICB984, cell-based, cisplatin or BGB combos, synergistic combos for chromothripsis tumors (AID 1671451; call rule not given here;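 further: cells exposed for 96 hours before readout; 0% = vehicle DMSO and 100% = killing by high DMSO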); conditions: ICB984 medulloblastoma cells, drug combinations, stronger effect = higher value
# [14] = growth inhibition, single agents and combos, HTB85, cell-based, BGB or cisplatin IC20 combos, synergistic combos for chromothripsis tumors (AID 1671453; in the data active means inhibition above about 80%;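 further: cells exposed for 96 hours before readout; 0% = vehicle DMSO and 100% = high DMSO killing control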); conditions: HTB85 osteosarcoma cells, drug combinations, stronger effect = higher value
# [15] = growth inhibition, MDA-MB-436, cell-based, BGB or cisplatin combos, synergistic combos for chromothripsis tumors (AID 1671458; call rule not given here;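 further: cells exposed for 96 hours; 0% = vehicle DMSO and 100% = killing by high DMSO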); conditions: MDA-MB-436 breast carcinoma growth inhibition, drug combinations, stronger effect = higher value
# [16] = BT084 cell growth, single and combined drugs, ICGC_MB145, cisplatin and BGB IC40 combos (AID 1671461; in the data active means inhibition above about 80%;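 further: cells exposed to drugs for 96 hours; 0% = vehicle DMSO and 100% = high DMSO full killing control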); conditions: BT084 medulloblastoma cells, drug combinations, stronger effect = higher value
# [17] = RCMB18 cell growth, single agent and combined, cisplatin and BGB IC40 combos (AID 1671462; in the data active means inhibition above about 80%;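 further: cells exposed to compound for four days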); conditions: RCMB18 medulloblastoma cells, stronger effect = higher value
# [18] = CRL1545 cell growth, single agent and combined, cisplatin and BGB IC20 combos (AID 1671464; in the data active means inhibition above about 80%;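 further: cells exposed to compound for 96 hours before readout; 0% = vehicle DMSO and 100% = high DMSO killing control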); conditions: CRL1545 osteosarcoma cells, stronger effect = higher value
# [19] = stronger effect = lower value, cell number ratio, induced over uninduced
# [20] = measured here: relative caspase fold change +Dox/-Dox
# [21] = measured here: total cells with miR-34 induction, stronger effect = lower value
# [22] = measured here: total cells without miR-34 induction
# [23] = MELAS cybrid survival, CellTiter-Glo 48 h, stronger effect = higher value
# [24] = Rieske KO mouse fibroblast survival, CellTiter-Glo 72 h
# [25] = measured here: with BGB IC20 combination, at 0.5 µM
# [26] = measured here: with cisplatin IC20 combination, at 0.5 µM
smiles,measurement,setting,value
OC[C@H](Cc1ccccc1)Nc1nc(Oc2ccc3c(c2)CCC3)nc2c1ncn2Cc1ccc(-c2ccccc2)cc1,outcome,[1],inactive
same,outcome,[2],inactive
same,outcome,[3],inactive
same,outcome,[4],inactive
CC1(C)OC2CC3C4CC(F)C5=CC(=O)C=CC5(C)C4C(O)CC3(C)[C@]2(C(=O)CO)O1 (stereo not given in full),outcome,[1],inactive
same,outcome,[2],inactive
same,outcome,[3],inactive
COc1ccc2c(Oc3ccc(NC(=O)c4c(C)n(CC(C)(C)O)n(-c5ccccc5)c4=O)nc3)ccnc2c1,outcome,[1],inactive
same,outcome,[2],inactive
same,AC50,[5],13.2 µM (active)
same,outcome,[3],inactive
same,fold change,[6]; [19],0.842 (inactive)
same,fold change,[6]; [20],0.917
same,cell count,[6]; [21],7640
same,cell count,[6]; [22],9080
same,z-score,[7]; [23],-0.36 (inactive)
same,z-score,[7]; [24],1.01
CCCCC(=O)O[C@]1(C(=O)CO)[C@H](C)C[C@H]2[C@@H]3CCC4=CC(=O)C=C[C@]4(C)[C@@]3(F)[C@@H](O)C[C@@]21C,outcome,[1],inactive
same,outcome,[2],inactive
same,outcome,[3],inactive
COCCNCCCn1c(C(=O)CF)c(-c2ccc(C)cc2)c2c(N)ncnc21,outcome,[1],inactive
same,outcome,[2],inactive
same,outcome,[8],inactive
same,outcome,[9],inactive
same,outcome,[4],inactive
COc1cc2c(cc1OC)CN(CCc1ccc(NC(=O)c3cc(OC)c(OC)cc3NC(=O)c3cnc4ccccc4c3)cc1)CC2,AC50,[1],20.9 µM (active)
same,outcome,[2],inactive
same,outcome,[5],inactive
same,outcome,[9],inactive
same,outcome,[4],inactive
same,fold change,[6]; [19],0.948 (inactive)
same,fold change,[6]; [20],0.402
same,cell count,[6]; [21],8470
same,cell count,[6]; [22],8940
same,z-score,[7]; [23],-0.604 (inactive)
same,z-score,[7]; [24],0.309
COc1cc2ncnc(-n3nc(-c4ccccn4)nc3N)c2cc1OC,AC50,[1],23.5 µM (active)
same,AC50,[2],18.7 µM (active)
same,AC50,[5],10.5 µM (active)
same,outcome,[3],inactive
same,outcome,[4],inactive
same,SSMD,[10],1.68
same,cell count,[10],7810
same,plate-normalised HSF1 focus index,[10],1.06 (inactive)
same,inhibition,"[11]; at 0.5 µM, stronger effect = higher value",-19.6% (inactive)
same,inhibition,"[11]; measured here: combination with BGB IC20, at 0.005 µM",-6.46%
same,inhibition,"[11]; measured here: combination with BGB IC40, at 0.005 µM",-12%
same,inhibition,"[11]; measured here: combination with BGB IC40, at 0.05 µM",-14.8%
same,inhibition,"[11]; measured here: combination with cisplatin, at 0.5 µM, stronger effect = higher value",-28.9%
same,inhibition,"[11]; measured here: combination with cisplatin, at 5 µM, stronger effect = higher value",3.9%
same,inhibition,"[12]; BGB combo, at 5 µM",-0.513%
same,inhibition,[12]; at 0.5 µM,-39.2% (inactive)
same,inhibition,"[12]; cisplatin combo, at 5 µM",11.6%
same,inhibition,[12]; [25],-47.1%
same,inhibition,[12]; [26],-45.4%
same,inhibition,"[12]; single agent, at 5 µM",27.9%
same,inhibition,"[13]; BGB IC20 combo, at 0.005 µM",8.82%
same,inhibition,"[13]; BGB IC40 combo, at 0.005 µM",-28.2%
same,inhibition,"[13]; BGB IC40 combo, at 0.05 µM",-13.5%
same,inhibition,[13]; at 0.5 µM,-27.7% (inactive)
same,inhibition,"[13]; cisplatin combo, at 0.05 µM",-18%
same,inhibition,"[13]; cisplatin combo, at 0.5 µM",-47.4%
same,inhibition,"[13]; cisplatin combo, at 5 µM",-33.3%
same,inhibition,"[13]; measured here: 5 uM single agent, at 5 µM",-7.48%
same,inhibition,[14]; at 0.5 µM,-23% (inactive)
same,inhibition,"[14]; measured here: with BGB IC20, at 0.5 µM",-35.6%
same,inhibition,"[14]; measured here: with BGB IC20, at 5 µM",15.3%
same,inhibition,"[14]; measured here: with cisplatin IC20, at 0.5 µM",-19.3%
same,inhibition,"[14]; measured here: with cisplatin IC20, at 5 µM",25.5%
same,inhibition,"[14]; single agent, at 5 µM",39.7%
same,inhibition,[15]; at 0.5 µM,-17.5% (inactive)
same,inhibition,"[15]; measured here: BGB combination, at 0.5 µM",-21.1%
same,inhibition,"[15]; measured here: BGB combination, at 5 µM",-18.6%
same,inhibition,"[15]; measured here: cisplatin combination, at 0.5 µM",-13.3%
same,inhibition,"[15]; measured here: cisplatin combination, at 5 µM",-24.4%
same,inhibition,[16]; at 0.5 µM,0.0685% (inactive)
same,inhibition,"[16]; cisplatin combination, at 0.5 µM",7.09%
same,inhibition,"[16]; cisplatin combination, at 5 µM",63.7%
same,inhibition,"[16]; measured here: BGB IC40 combination 0.05 uM, at 0.05 µM",69%
same,inhibition,"[16]; single agent, at 5 µM",13.7%
same,inhibition,[17]; at 0.5 µM,-14.5% (inactive)
same,inhibition,"[17]; cisplatin combo, at 5 µM",36.5%
same,inhibition,"[17]; measured here: BGB IC40 combination, at 0.05 µM",-31.7%
same,inhibition,"[17]; measured here: combination with cisplatin, at 0.5 µM",-5.13%
same,inhibition,"[17]; single agent, at 5 µM",-24.7%
same,inhibition,[18]; at 0.5 µM,-59.7% (inactive)
same,inhibition,[18]; [25],-65.7%
same,inhibition,[18]; [26],-56.7%
same,inhibition,"[18]; single agent, at 0.05 µM",-35.9%
same,inhibition,"[18]; single agent, at 5 µM",-52.5%
